An excerpt weighted towards active compounds, which were near 21% of everything screened.
HCMV inh – human cytomegalovirus inhibition. HFF cells, HCMV-luciferase reporter, 72 h; hits give low values. activity change, negative = inhibition, % at 57.5 µM. hit rate 4.5% among 410,000; in the data active = activity change below about -60%; inconclusive = no clear call, values can overlap the other calls; inactive = above about -39%
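Steps: HFFs plated, 16 h 37C; compounds added; HCMV-luciferase added to MOI 1 PFU/cell; 72 h 37C; OneGlo reagent, 5 min room temperature; luminescence read, normalized to controls.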
CHX counter – counter-screen for Shiga toxin inhibitors: cycloheximide protein synthesis inhibition; cell reporter, cycloheximide protein synthesis inhibition counterscreen; max response, %; hit rate 12% among 300,000; in the data active = max response mostly above about 13%, no sharp cut-off; inactive = mostly below about 14%; also: read at 38.3 µM for the half of the compounds with a filed dose
Pf growth 96h – P. falciparum growth inhibition at 96 hour, primary screen for plastid delayed-death inhibitors. P. falciparum luciferase reporter growth, 96 h. hit rate 6.9% among 320,000. Potency, µM (top dose mostly 28.7 µM), usual class: inhibitors
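Luminescence readout: decreased luciferase signal marks inhibited growth of reporter-expressing P. falciparum in infected red cells (2% hematocrit, 0.05% parasitemia final), exposed to compound two generations (96 h, 37 C, 5% CO2).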
Pf growth 48h – inhibits P. falciparum growth in the first generation, 48 h | hit rate 5.9% among 310,000 | P. falciparum luciferase growth in erythrocytes, 48 h | Potency, µM (highest dose often 28.7 µM), hits mostly inhibitors
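Erythrocytes infected with P. falciparum carrying an integrated firefly luciferase reporter (2% hematocrit, 0.1% parasitemia final) were exposed to compounds in RPMI 1640 with 0.5% Albumax at 37 C, 5% CO2. Growth inhibition was scored as reduced luminescence.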
Shiga inhibitor – inhibitors of Shiga toxin in Vero cells. inhibition, % at 38.7 µM. hit rate 9.2% among 290,000. Vero cells, Shiga toxin protein synthesis inhibition reporter; in the data active = inhibition mostly above about 28%, no sharp cut-off; inactive = mostly below about 43%
HCV inhibitor – blocks hepatitis C virus. Potency, µM (titrated, usually from 41.8 µM), actives largely listed as inhibitors. Huh7.5.1 HCVcc-Cre infection, luciferase reporter, 44 h. AID 651820. hit rate 3.4% among 340,000
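Seed cells (1,000/well) for 4 h; treat with compound and infect with HCVcc-Cre, moi about 0.5. Incubate 44 h, then detect luciferase activity.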
Hits are given with their value; i = inactive; ? = inconclusive; nt = no result given; [ ] = dose if it differs, or a comment. Unless noted, calls follow the shape of the dose curve; as a rule, active = well fitted inhibition curve with a large enough effect; inconclusive = small, poorly fitted or top-dose-only effect, or another doubt; inactive = no such curve, though single readings can be large or run the other way.

SMILES	HCMV inh	CHX counter	Pf growth 96h	Pf growth 48h	Shiga inhibitor	HCV inhibitor
Cc1cccc(C)c1N(CC(=O)NC1CCCCC1)C(=O)c1csnn1	i	i	i	i	i	i
CCCCCCC(=O)N1CCC(c2nc3c(nnn3Cc3ccccc3Cl)c(=O)[nH]2)CC1	i	i	?	13.1µM	i	?
CCCCNC(=O)c1sc(=S)n2c1[nH]c(=O)c1ccc(C(=O)NCCc3ccc(OC)c(OC)c3)cc12	nt	i	?	?	i	i
COc1ccc(C(=O)Nc2ccc(Cl)c(S(=O)(=O)N3CCOCC3)c2)cc1	-76	nt	nt	nt	nt	8.9µM
CCCc1cc(C(=O)N(C2CCCCC2)C2CCCCC2)no1	i	i	i	nt	i	i
CCOc1ccccc1NC(=O)N1CCC(c2nc3ccccc3[nH]2)CC1	i	i	?	i	i	?
COc1ccc(CCN2CC(C(=O)N(C)Cc3ccccn3)CCC2=O)cc1 (stereo not drawn)	i	nt	nt	nt	nt	nt
Cc1cc(C)n(-c2ccc(C(=O)N3CCc4ccccc43)cc2)n1	i	18	i	i	63	?
O=C(CN1CCN(Cc2ccc(F)cc2)CC1)NCCc1ccccc1	-81	i	i	i	nt	i
O=C(CSc1nnc(-c2ccccc2Cl)o1)N1CCCC1	i	51.4	i	i	72.9	i
O=C(OCC(=O)N1CCOCC1)c1ccc(Cl)cc1[N+](=O)[O-]	?	23.8	i	i	46.7	i
C[C@@H]1CN([C@H](C)CO)C(=O)CCCn2nncc2CO[C@@H]1CN(C)S(C)(=O)=O	i	nt	nt	nt	nt	nt
O=[N+]([O-])c1cccc(S(=O)(=O)/N=C(/Nc2ccccc2)c2ccccc2)c1	i	nt	nt	nt	nt	i
CN1CCN(Cc2nc3c(c(=O)[nH]c(=O)n3C)n2CCc2ccccc2)CC1	i	i	?	i	i	i
Cc1ccsc1C(=O)OCC(=O)NC1CCS(=O)(=O)C1 (stereo not drawn)	i	i	i	i	i	i
C#CCOCCOCCOCCNc1nc(N2CCN(C(=O)[C@H]([C@@H](C)CC)n3cc(CCCN=C(N)N)nn3)CC2)nc(N2CCN(C(=O)[C@H](CCCCN)n3cc(CCCC)nn3)CC2)n1	i	i	12µM	?	i	i[8.37 µM]
O=C1OC(c2ccc(Cl)cc2)/C(=C(/O)c2ccccc2)C1=O (stereo not drawn)	i	37.1	i	i	65.4	i
O=C(C1=C(O)C(=O)N(c2nccs2)C1c1ccccc1)c1cc2ccccc2o1 (stereo not drawn)	i	44	i	i	59	i
Cc1ccc(OCc2nnc(N)s2)cc1C	i	21	i	i	59	i
CC(=O)c1ccc(S(=O)(=O)Nc2cccc(-c3ccc4nncn4n3)c2)cc1	i	i	i	?	i	i
CC1(C)Cc2c(sc(NC(=O)C(=O)N3CCN(CCO)CC3)c2C(N)=O)CO1	i	i	i	i	i	i
Cc1csc(N2CCN(c3cc4nc(-c5ccncc5)[nH]c4cc3Cl)CC2)n1	i	i	?	?	i	i
Cc1ccc(C=Nc2cccnc2N)cc1	nt	19	i	i	13	i
O=C(Nc1ccccc1)N1CCCC(CNS(=O)(=O)Cc2ccccc2)C1 (stereo not drawn)	i	12.9	i	i	i	i
Cc1ccccc1OCC1Cc2c(nc(N)c(C#N)c2N)O1 (stereo not drawn)	i	29.3	i	i	58.1	i
SMILES	HCMV inh	CHX counter	Pf growth 96h	Pf growth 48h	Shiga inhibitor	HCV inhibitor
CC(C)N(Cc1ccccc1)C(=O)COC(=O)c1c(F)cccc1F	i	nt	nt	nt	nt	i
CCNc1nc(NCC)nc(N/N=C(\C)c2ccc(OC)cc2)n1	i	i	?	i	i	?
CC(=O)C1=C(O)C(=O)N(c2ccc(Br)cc2)C1c1ccc(Cl)cc1 (stereo not drawn)	i	i	i	i	nt	i
CC1=C/C(=N\OC(=O)/C=C/c2ccccc2)C(C)=CC1=O	i	i	?	i	i	i
Cc1cccc(NC(=O)C2CCN(c3nnc(C)c4c(C)n(-c5ccccc5)nc34)CC2)c1C	i	nt	nt	nt	nt	nt
CC(OC(=O)CCC1CCCCC1)C(=O)Nc1ccc(S(N)(=O)=O)cc1 (stereo not drawn)	i	nt	i	i	nt	i
Cc1ccc(-c2onc(C)c2C)cc1S(=O)(=O)NC1CCC(C)CC1 (stereo not drawn)	-67	nt	nt	nt	nt	nt
COc1ccc(-n2cnc3sc4c(c3c2=O)CCCC4)cc1	?	i	i	i	72	?
CC(=O)Nc1nc2ccccc2n1Cc1ccccc1C	?	i	i	7.4µM	i	?
COc1cccc(-n2ccnc2SCC(=O)Nc2ccc(Cl)c(Cl)c2)c1	-61	nt	nt	nt	nt	nt
CCN(CC(=O)NCc1ccc(Cl)cc1)C(=O)CNS(=O)(=O)c1ccc(NC(C)=O)cc1	nt	i	?	12µM	i	i
COc1ccccc1-c1cnc(C(O)c2ccc(F)cc2C)[nH]1 (stereo not drawn)	i	nt	nt	nt	nt	nt
C=C1CCN(C(Cc2ccccc2)C(=O)N2CCOCC2)S(=O)(=O)c2ccccc21 (stereo not drawn)	nt	i	nt	nt	i	nt
Cc1ccc(-c2nc(N)sc2C)cc1	i	15	i	i	33	i
O=C(Nc1ccc(C(=O)N2CCCCC2)cc1)c1ccc(Br)cc1	i	i	4.1µM	?	i	i
O=C(O)c1cccc(N2C(=O)C=CC2=O)c1	i	nt	nt	nt	nt	nt
CCC(Sc1nc2n[nH]c(C)c2c(=N)n1-c1cccc(Cl)c1C)C(=O)N(CC)CC (stereo not drawn)	?	i	i	?	i	?
O=C(Nc1ccc(Cl)c(S(=O)(=O)N2CCOCC2)c1)c1ccc2c(c1)OCCO2	-62	24	?	13µM	47	10µM
O=C(NCCc1ccccc1)C1CCN(Cc2cc3ccccc3n2Cc2ccccc2)CC1	i	nt	nt	nt	nt	nt
CCOC(=O)c1cccc(NC(=O)Nc2ccc(OCC)cc2)c1	i	39.0	?	i	108.2	?
COc1cc(-c2nc(-c3cccc(C)c3)no2)cc(OC)c1OC	i	16	nt	i	33	i
COc1ccc(/C(C)=N/N2C(=O)c3ccccc3NC2c2ccc(O)c(OC)c2)cc1 (stereo not drawn)	i	14	i	i	33	i
CC(=O)Nc1nonc1-c1nc2ccccc2n1CC1CC1	-67.1	i	i	i	i	?
O=c1sc2ccccc2n1Cc1ccccc1	i	i	?	i	i	i
O=C(COc1ccc(Cl)cc1Cl)NCc1ccco1	?	28.7	?	i	125.5	i
SMILES	HCMV inh	CHX counter	Pf growth 96h	Pf growth 48h	Shiga inhibitor	HCV inhibitor
CCN1CCN(c2cc(C)c3cc(NC(=O)c4cc(OC)c(OC)c(OC)c4)ccc3n2)CC1	i	nt	nt	nt	nt	nt
CCOC(=O)c1cccc(NC(=O)CSc2nnc(-c3ccoc3C)n2CCOC)c1	i	9.2	1.2µM	i	i	?
Cc1nn(C)c(C(=O)NC(=S)Nc2ccccc2Br)c1Cl	i	21.8	i	i	i	i
CSCCC(NC(=O)COc1ccccc1)C(=O)N(C)CC(=O)Nc1c(C)cccc1C (stereo not drawn)	i	nt	i	i	nt	i
CCCCSc1nnc(-c2ccc(C)cc2)n1C	i	40.0	i	i	103.5	i
Cc1ccc2nc(-c3ccncc3)[nH]c2c1	i	47	i	i	83	i
Cc1ccccc1-c1nnc(-c2ccccc2)o1	i	35	?	i	95	i
COc1ccc(-c2nc(-c3ccccc3)c(-c3ccc(F)cc3)[nH]2)c(OC)c1C	i	nt	nt	nt	nt	nt
O=C(Nc1ccc(CN2CCOCC2)cc1)c1ccc(-c2cccc(Cl)c2)o1	-86	i	?	1.5µM	i	?
COc1ccc(C2Nc3ccccc3C(=O)N2c2ccccc2)cc1COc1ccccn1 (stereo not drawn)	i	i	?	?	i	i
CCn1ncc(Cl)c1C(=O)NC(=S)Nc1ccccc1Br	i	32.8	?	i	i	i
